# Results: PubChem BioAssay (NCATS)
# Unmarked numbers belong to inactive results. Records with an inconclusive call do not appear. Calls of active or inactive are those of the source. Unless noted, calls come from the whole dose curve; as a rule, active = well fitted curve in the direction sought with a large enough effect; inconclusive = small, poorly fitted or top-dose-only effect, or another doubt; inactive = no such curve, though single readings can be large; an effect the other way counts as inactive or inconclusive.
# How the values were obtained:
# [1] = biological target: Cytochrome P450 1A2 (Homo sapiens) (UniProt P05177); experiment: p450-cyp1a2 (AID 410; calls by dose curve; note: potency is the fitted concentration of half-maximal effect)
# Chain of Cytochrome P450 1A2 (Homo sapiens) (P05177 whole entry, looked up): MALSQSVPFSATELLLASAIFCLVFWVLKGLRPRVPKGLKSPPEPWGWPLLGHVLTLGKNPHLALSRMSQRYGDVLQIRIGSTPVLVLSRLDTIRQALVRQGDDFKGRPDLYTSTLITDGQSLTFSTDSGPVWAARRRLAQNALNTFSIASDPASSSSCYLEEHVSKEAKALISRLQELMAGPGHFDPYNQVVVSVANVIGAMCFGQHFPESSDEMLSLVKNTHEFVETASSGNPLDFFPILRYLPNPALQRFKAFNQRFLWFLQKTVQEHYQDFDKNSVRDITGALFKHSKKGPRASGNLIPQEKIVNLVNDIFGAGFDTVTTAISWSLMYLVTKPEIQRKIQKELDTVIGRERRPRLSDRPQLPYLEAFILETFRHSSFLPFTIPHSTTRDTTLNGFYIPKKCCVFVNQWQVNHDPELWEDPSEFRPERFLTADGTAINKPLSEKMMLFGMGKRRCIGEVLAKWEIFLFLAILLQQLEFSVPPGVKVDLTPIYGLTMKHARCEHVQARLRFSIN
# Procedure, shortened: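 Human CYP1A2 (20nM) demethylated Luciferin-ME at its Km (100uM) in 100mM KPO4. After 10 min compound preincubation, NADPH regeneration ran the reaction 60 min at room temperature. Luciferin was read by luminescence, normalized to 57 uM furafylline.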
# [2] = Stat Signaling Pathway (AID 446; active = well fitted curve in either direction with a large enough effect, not every such curve was filed as active;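 note: ME-180 cervical cancer cells given 40 pM IL-6 alongside compound; SIE-controlled beta-lactamase reporter measured as 460/530 nm FRET emission ratio; % is set by controls: 0 for no effect and ±100 for the full control effect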); conditions: ME-180 SIE beta-lactamase reporter, IL-6 stimulated, 5 h; at 17.2 µM (top of the series) unless noted
# Procedure, shortened: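 IL-6/STAT signaling read in ME-180 cells via an SIE beta-lactamase reporter. Stimulus was 40 pM IL-6 (its AC50) for 5 hrs, so both activation and inhibition register.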
# [3] = biological target: Glucocorticoid receptor (Homo sapiens) (UniProt P04150); experiment: GR-GFP Redistribution (AID 450;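 active = compounds whose dose series gives a full or clear partial fitted curve of increased nuclear translocation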; note: potency is the fitted concentration of half-maximal effect)
# Chain of Glucocorticoid receptor (Homo sapiens) (P04150 whole entry, looked up, the tested form may be a part): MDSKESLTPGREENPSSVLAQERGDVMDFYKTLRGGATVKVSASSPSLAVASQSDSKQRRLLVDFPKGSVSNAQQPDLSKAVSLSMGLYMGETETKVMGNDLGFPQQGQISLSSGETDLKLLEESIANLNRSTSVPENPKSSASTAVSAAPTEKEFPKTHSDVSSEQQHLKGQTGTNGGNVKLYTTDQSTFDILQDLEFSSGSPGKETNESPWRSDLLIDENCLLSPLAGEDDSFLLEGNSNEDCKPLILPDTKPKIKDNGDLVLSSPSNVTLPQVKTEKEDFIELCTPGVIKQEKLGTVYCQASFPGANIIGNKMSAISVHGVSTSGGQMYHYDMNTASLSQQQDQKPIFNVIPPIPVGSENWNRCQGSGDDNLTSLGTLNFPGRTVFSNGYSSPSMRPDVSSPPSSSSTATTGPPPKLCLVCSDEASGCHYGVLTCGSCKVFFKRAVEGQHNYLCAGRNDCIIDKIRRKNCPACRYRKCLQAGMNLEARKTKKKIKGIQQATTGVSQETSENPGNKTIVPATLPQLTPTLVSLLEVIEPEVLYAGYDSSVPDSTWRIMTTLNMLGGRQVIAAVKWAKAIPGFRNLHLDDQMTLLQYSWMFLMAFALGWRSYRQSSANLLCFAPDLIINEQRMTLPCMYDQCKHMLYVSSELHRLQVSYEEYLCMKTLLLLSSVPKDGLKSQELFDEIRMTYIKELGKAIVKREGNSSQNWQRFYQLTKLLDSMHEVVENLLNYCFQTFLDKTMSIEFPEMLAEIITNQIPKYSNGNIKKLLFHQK
# [4] = biological target: Glucocorticoid receptor (Homo sapiens) (UniProt P04150); experiment: GR-EFC Redistribution (AID 451; calls by dose curve; note: potency is the fitted concentration of half-maximal effect); conditions: CHO-K1 GR-EFC translocation, beta-gal luminescence, 2 h
# Procedure, shortened: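 CHO-K1 cells expressing nuclear EA and GR-ED fragments of b-gal; compounds titrated up to 46 uM final, 2 h at 37 C. GR nuclear translocation read as complemented b-gal luminescence after 1 h RT detection.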
# [5] = biological target: Cytochrome P450 3A4 (Homo sapiens) (UniProt P08684); experiment: qHTS Assay for Activators of Cytochrome P450 3A4 (AID 885); note: nearly all actives have a fitted effect of over 65% in size
# Chain of Cytochrome P450 3A4 (Homo sapiens) (P08684 whole entry, looked up): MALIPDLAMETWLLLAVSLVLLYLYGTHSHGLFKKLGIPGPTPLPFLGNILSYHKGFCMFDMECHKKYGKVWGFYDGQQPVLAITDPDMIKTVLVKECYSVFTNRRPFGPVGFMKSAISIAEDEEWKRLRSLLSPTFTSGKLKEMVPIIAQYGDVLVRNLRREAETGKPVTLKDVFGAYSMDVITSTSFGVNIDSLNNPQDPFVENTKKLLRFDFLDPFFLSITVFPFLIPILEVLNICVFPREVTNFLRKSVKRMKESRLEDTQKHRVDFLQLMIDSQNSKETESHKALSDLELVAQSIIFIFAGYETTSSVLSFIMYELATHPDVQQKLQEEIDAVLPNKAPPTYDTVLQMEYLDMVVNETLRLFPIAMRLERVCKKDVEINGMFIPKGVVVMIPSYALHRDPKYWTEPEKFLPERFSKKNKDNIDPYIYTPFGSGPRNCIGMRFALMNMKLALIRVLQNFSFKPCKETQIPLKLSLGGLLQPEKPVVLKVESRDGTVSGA
# Procedure, shortened: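 Quantitative HTS format: compounds preincubated with 20nM human CYP3A4 and Luciferin-PPXE substrate at KM, reaction started by NADPH regeneration, stopped after 60 min, luciferase luminescence read 20 min later.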
# [6] = biological target: Cytochrome P450 2D6 (Homo sapiens) (UniProt P10635); experiment: qHTS Assay for Inhibitors and Substrates of Cytochrome P450 2D6 (AID 891); note: potency is the fitted concentration of half-maximal effect; nearly all actives have a fitted effect of over 60% in size
# Chain of Cytochrome P450 2D6 (Homo sapiens) (P10635 whole entry, looked up): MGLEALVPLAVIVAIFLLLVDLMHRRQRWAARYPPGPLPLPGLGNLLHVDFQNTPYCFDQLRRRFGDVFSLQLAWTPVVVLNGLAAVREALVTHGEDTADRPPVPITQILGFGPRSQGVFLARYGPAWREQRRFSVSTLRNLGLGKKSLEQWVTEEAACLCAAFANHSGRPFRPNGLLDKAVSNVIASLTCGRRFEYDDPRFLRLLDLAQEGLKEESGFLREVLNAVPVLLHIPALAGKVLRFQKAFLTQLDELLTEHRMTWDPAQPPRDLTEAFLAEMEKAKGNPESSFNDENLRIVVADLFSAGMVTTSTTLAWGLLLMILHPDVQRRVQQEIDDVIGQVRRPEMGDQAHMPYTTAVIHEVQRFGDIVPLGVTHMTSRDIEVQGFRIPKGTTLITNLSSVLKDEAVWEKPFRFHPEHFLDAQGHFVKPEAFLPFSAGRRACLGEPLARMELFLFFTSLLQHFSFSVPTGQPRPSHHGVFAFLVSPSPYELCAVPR
# Procedure, shortened: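 Human CYP2D6 (5 nM) with 30 uM Luciferin-ME EGE (at Km) in 100 mM KPO4, compound preincubated 10 min, then NADPH regeneration system for 60 min at room temperature. Luciferin read by luminescence; normalized to 1.43 uM quinidine.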
# [7] = biological target: Muscarinic acetylcholine receptor M1 (Rattus norvegicus) (UniProt P08482); experiment: qHTS Assay for Antagonists of Acetylcholine Muscarinic M1 Receptor: Kinetic Measurement of Intracellular Calcium Response (AID 943); note: potency is the fitted concentration of half-maximal effect; nearly all actives have a fitted effect of over 75% in size
# Chain of Muscarinic acetylcholine receptor M1 (Rattus norvegicus) (P08482 whole entry, looked up): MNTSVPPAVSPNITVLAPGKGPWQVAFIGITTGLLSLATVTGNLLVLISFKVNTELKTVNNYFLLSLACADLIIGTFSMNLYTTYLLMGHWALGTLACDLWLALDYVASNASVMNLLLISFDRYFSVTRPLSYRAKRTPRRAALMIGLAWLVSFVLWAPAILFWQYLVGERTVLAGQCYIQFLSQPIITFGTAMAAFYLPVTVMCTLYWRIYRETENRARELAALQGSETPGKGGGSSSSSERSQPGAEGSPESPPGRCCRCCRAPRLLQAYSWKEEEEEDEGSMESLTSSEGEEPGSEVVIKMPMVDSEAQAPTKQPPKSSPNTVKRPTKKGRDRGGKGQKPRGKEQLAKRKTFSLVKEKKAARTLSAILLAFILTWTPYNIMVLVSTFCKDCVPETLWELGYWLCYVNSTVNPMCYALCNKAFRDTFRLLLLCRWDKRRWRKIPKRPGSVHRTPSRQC
# Procedure, shortened: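 CHO cells stably expressing rat M1 were loaded with no-wash Fluo-4 dye for 1 h at 37C, pre-incubated 10 min with compound, then challenged with EC80 carbachol (100 nM final); kinetic calcium read 4 min, peak/basal ratio.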
# [8] = biological target: Pyruvate kinase (Leishmania mexicana) (UniProt Q27686); experiment: qHTS Validation Assay for Inhibitors of Leishmania Mexicana Pyruvate Kinase (AID 945);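 note: 0% = DMSO only neutral control wells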
# Chain of Pyruvate kinase (Leishmania mexicana) (Q27686 2-499 E452W): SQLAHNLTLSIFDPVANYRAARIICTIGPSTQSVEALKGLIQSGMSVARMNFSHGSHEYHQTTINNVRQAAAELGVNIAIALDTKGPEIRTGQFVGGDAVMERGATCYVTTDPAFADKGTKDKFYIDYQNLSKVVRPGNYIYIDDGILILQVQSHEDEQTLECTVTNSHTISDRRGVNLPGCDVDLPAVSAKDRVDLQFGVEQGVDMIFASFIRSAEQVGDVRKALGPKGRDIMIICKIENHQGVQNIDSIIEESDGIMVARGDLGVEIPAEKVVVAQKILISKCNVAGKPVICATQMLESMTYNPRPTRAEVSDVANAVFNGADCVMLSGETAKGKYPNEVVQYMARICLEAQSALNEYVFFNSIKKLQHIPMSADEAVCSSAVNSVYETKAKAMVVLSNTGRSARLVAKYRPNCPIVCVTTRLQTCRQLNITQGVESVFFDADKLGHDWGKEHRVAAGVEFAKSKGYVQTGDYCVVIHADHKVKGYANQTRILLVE
# Procedure, shortened: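 Luminescent ATP detection (PKLight) after a 1 h room-temperature reaction of 0.2 nM LmPYK E451W mutant with 0.5 mM PEP and 0.1 mM ADP at pH 7.2. Activity is normalized to DMSO-only control wells.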
# [9] = biological target: Pyruvate kinase PKM (Homo sapiens) (UniProt P14618); experiment: qHTS Assay for Activators of Human Muscle Pyruvate Kinase (AID 954; active = well fitted curve in the direction sought with a large enough effect, not every such curve was filed as active;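 note: 0% = uninhibited enzyme and -100% = no enzyme or full thiadiazolimine inhibition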)
# Chain of Pyruvate kinase PKM (Homo sapiens) (P14618 whole entry, looked up): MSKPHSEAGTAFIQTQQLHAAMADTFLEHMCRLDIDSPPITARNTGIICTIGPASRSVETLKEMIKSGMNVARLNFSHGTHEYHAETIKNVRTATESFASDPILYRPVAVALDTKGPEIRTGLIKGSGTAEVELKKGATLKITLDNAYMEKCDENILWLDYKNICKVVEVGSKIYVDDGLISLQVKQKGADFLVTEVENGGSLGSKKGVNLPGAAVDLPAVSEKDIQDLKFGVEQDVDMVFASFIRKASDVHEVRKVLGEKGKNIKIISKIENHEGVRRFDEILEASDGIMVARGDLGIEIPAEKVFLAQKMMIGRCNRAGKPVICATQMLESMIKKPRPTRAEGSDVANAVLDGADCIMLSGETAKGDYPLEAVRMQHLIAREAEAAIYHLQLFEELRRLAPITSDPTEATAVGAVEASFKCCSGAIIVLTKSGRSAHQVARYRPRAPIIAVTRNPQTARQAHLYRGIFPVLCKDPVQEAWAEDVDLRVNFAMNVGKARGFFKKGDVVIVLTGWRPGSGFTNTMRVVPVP
# Procedure, shortened: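 Enzyme was run at intermediate activity so both inhibitors and activators could be detected. ATP formed from ADP and PEP by 0.1 nM human PKM2 during a 1 h room-temperature incubation was quantified by coupled luciferase luminescence.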
# [10] = biological target: Alpha-galactosidase A (Homo sapiens) (UniProt P06280); experiment: Counterscreen for Glucocerebrosidase Inhibitors: qHTS Assay for Human alpha-Galactosidase at pH 4.5 (AID 992); note: 0% is about no effect
# Chain of Alpha-galactosidase A (Homo sapiens) (P06280 whole entry, looked up): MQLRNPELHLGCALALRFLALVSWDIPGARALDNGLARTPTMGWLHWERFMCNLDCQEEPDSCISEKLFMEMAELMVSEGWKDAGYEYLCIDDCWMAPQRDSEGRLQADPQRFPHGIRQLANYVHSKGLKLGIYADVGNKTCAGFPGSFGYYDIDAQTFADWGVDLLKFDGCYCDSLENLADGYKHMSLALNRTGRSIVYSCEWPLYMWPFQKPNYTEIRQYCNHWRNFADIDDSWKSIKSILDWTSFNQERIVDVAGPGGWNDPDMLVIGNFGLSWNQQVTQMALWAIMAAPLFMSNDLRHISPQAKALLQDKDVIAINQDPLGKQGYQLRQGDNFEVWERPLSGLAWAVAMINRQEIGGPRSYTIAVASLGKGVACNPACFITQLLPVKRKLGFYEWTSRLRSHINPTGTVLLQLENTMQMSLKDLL
# Procedure, shortened: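 Read-out is 4-methylumbelliferone fluorescence (365 nm excitation, 440 nm emission) after a pH 10 NaOH/glycine stop. Reactions held 2 nM enzyme and 80 uM substrate at pH 4.5 for 20 min at room temperature.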
# [11] = biological target: alpha-glucosidase (Oryza sativa, rice) (UniProt Q653V4); experiment: Counterscreen for Glucocerebrosidase Inhibitors: qHTS Assay for Rice alpha-Glucosidase at pH 5.0 (AID 997);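 note: 0% = full activity with enzyme and -100% = basal without enzyme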
# Procedure, shortened: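 Rice alpha-glucosidase (4 nM final) with 400 uM 4-methylumbelliferyl-alpha-D-glucopyranoside in citrate buffer pH 5.0, 20 min at room temperature, stopped at pH 10; fluorescence 365/440 nm, compounds 0.7 nM–77 uM, AC50 from Hill fits.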
# [12] = AP1 Signaling Pathway (AID 357; active = well fitted curve in either direction with a large enough effect, not every such curve was filed as active;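 note: ME-180 reporter cells stimulated with EGF at its EC50 level; % is set by controls: 0 for no effect and ±100 for the full control effect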); conditions: ME-180 AP-1-bla reporter, EGF-induced, beta-lactamase ratio, 5 h; at 17.2 µM (top of the series) unless noted
# Procedure, shortened: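 AP-1-bla ME-180 cells, Opti-MEM + 0.5% dialyzed FBS, plated overnight 37 °C. Cpd titration + EC50 EGF, 5 h 37 °C. CCF4 2.5 h RT; ex 405, em 460/530 ratio → %activity, AC50.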
# [13] = qHTS Assay for Identification of Small Molecule Agonists for Hypoxia Response Element Signaling Pathway (AID 914; active = well fitted activation curve with a large enough effect in the signal ratio, with a control signal flat, not every such curve was filed as active; the % refers to the signal ratio; note: % of control where 0% means no effect); conditions: ME-180 (cervical carcinoma) HRE-bla reporter, beta-lactamase ratio, CoCl2, 17 h; activation: active compounds read high
# Procedure, shortened: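 HRE-bla ME-180 cells, overnight plating in Opti-MEM with 0.5% dialyzed FBS; cpd titration + EC50 CoCl2, 17 h, 37 degrees Celsius; CCF4 2.5 h RT; 460/530 nm ratio; AC50.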
# [14] = biological target: 3',5'-cyclic-AMP phosphodiesterase 4B (Homo sapiens) (UniProt Q07343); experiment: qHTS Assay for Inhibitors of PDE-IV (AID 607; active = well fitted activation curve with a large enough effect in the main read-out, with a control signal flat, not every such curve was filed as active; note: % of control where 0% means no effect)
# Chain of 3',5'-cyclic-AMP phosphodiesterase 4B (Homo sapiens) (Q07343 whole entry, looked up): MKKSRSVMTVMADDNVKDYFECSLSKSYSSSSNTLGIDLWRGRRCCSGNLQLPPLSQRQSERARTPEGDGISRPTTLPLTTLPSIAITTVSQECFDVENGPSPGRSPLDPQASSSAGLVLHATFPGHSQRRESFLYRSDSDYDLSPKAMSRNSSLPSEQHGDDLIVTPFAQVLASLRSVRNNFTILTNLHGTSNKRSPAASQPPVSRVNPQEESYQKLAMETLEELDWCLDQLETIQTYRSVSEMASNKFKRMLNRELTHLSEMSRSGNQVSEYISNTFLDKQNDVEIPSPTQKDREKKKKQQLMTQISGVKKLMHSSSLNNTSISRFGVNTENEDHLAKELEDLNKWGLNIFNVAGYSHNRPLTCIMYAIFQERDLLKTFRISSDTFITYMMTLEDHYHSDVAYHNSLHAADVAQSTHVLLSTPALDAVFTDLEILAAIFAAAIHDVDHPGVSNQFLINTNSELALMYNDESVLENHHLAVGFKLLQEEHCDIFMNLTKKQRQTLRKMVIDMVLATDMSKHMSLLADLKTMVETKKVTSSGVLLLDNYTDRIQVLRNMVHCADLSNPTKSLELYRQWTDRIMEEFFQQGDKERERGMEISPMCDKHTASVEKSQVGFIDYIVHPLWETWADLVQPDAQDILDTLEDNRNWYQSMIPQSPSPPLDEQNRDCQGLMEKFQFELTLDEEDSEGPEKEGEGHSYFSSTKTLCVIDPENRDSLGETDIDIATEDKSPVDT
# Procedure, shortened: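 Live HEK293 cells with a modified cyclic nucleotide-gated (CNG) channel report intracellular cAMP via membrane-potential dye fluorescence (ex 535/em 590 nm). Endogenous PDE-IV was targeted. Compounds were tested at up to 22.9 uM final; RO 20-1724 100 uM served as control.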
smiles,measurement,setting,value
CN1CCN([C@@H]2Cc3ccccc3Sc3ccc(Cl)cc32)CC1,Potency,[1],12.6 µM (active)
same,"activity, negative = inhibition",[2],2.01% [at 38 µM]
same,Potency,[3],> 46 µM
same,Potency,[4],> 46 µM
same,Potency,[5],inactive
same,Potency,[6],0.398 µM (active)
same,Potency,[7],1.78 µM (active)
same,Potency,[8],inactive
same,outcome,[9],inactive
same,outcome,[10],inactive
same,outcome,[11],inactive
C=CCNC(=O)C(C#N)c1nc2ccccc2nc1N1CCCCCC1 (stereo not drawn),"activity change, negative = inhibition",[12],-18.4%
same,Potency,[3],> 20.6 µM
CCOC(=O)NC(Nc1sc2c(c1C(=O)OC)CCN(C)C2)(C(F)(F)F)C(F)(F)F,"activity change, negative = inhibition",[12],12.1%
same,Potency,[3],> 20.6 µM
same,activation,[13],6.5%
CCSc1nnc(NC(=O)NC(CC)(C(F)(F)F)C(F)(F)F)s1,"activity change, negative = inhibition",[12],-15.5%
same,Potency,[3],> 20.6 µM
CCOc1ccc2c(ccc(/C=C\c3cc(C)c4cccnc4c3O)[n+]2C)c1,"activity change, negative = inhibition",[12],-9.14% [at 7.69 µM]
same,Potency,[3],> 46 µM
same,Potency,[4],> 9.22 µM
same,Potency,[14],inactive
CCC/C=C(\CCC)C(NS(=O)(=O)c1ccc(-c2ccccc2)cc1)c1ccc(C(=O)OC)cc1 (stereo not drawn),Potency,[1],6.31 µM (active)
